# Assay results as given in PubChem BioAssay (Tox21).
# Unmarked numbers belong to inactive results. Inconclusive results are not listed. Where a call stands in place of a potency, no number is given. Calls of active or inactive are those of the source. Unless noted, the call rests on the fitted dose curve; in most records, active means well fitted curve in the direction sought with a large enough effect in the repeat runs; inconclusive means weak or mixed curves; inactive means no such curve, though single readings can be large; an effect the other way counts as inactive or inconclusive.
# What was measured:
# [1] = molecular target: Estrogen receptor (Homo sapiens) (UniProt P03372); experiment: qHTS assay to identify small molecule antagonists of the estrogen receptor alpha (ER-alpha) signaling pathway using the BG1 cell line in the presence of 0.1 nM 17-beta-estradiol (AID 1259244); further: nearly all actives have a fitted effect of over 50% in size; further: potency means the concentration at half of the fitted maximal effect
# Procedure, shortened: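 VM7Luc4E2 cells (endogenous full-length ER-alpha, 4×ERE-luciferase), kept 5 days in phenol red-free, charcoal-stripped FBS medium; 4,000 cells/well. Compounds added with 0.1 nM (final) 17beta-estradiol, 22 hr at 37C; luminescence read with ONE-Glo after 30 min.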
# [2] = qHTS assay to identify small molecule HDAC inhibitors (AID 1259364); further: top concentration of the series differs between compounds; nearly all actives have a fitted effect of over 45% in size
# Procedure, shortened: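 Wild-type HCT-116 cells, plated overnight at 37 C, exposed to compounds 2 hr at 37 C; luminogenic HDAC-Glo substrate then added 30 min at room temperature. Luminescence reports relative endogenous class I/II HDAC activity.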
# [3] = qHTS assay to identify small molecule HDAC inhibitors - cell viability counter screen (AID 1259365); further: series mostly up to about 92 µM; nearly all actives have a fitted effect of over 50% in size
# Procedure, shortened: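 Cytotoxicity was gauged in wild-type HCT-116 cells after a brief 2hr treatment with DMSO-dissolved compounds at 37C and 5% CO2, using CellTiter-Glo luminescence developed for 30min at room temperature.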
# [4] = qHTS assay to identify small molecule agonists of the sonic hedgehog signaling (Shh) pathway - cell viability counter screen (AID 1259366); further: nearly all actives have a fitted effect of over 50% in size; further: potency means the concentration at half of the fitted maximal effect
# Procedure, shortened: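 Stable Gli1-Luc NIH/3T3 clone, 2,000 cells/well. Compound exposure 24hr at 37C. Read-out: CellTiter-Fluor fluorescence.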
# [5] = qHTS assay to identify small molecule antagonists of the sonic hedgehog signaling (Shh) pathway - cell viability counter screen (AID 1259367); further: nearly all actives have a fitted effect of over 55% in size; further: potency means the concentration at half of the fitted maximal effect
# Procedure, shortened: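 NIH/3T3-derived Gli1-Luc reporter cells (2,000 per well) rested 4 hr at 37 C, then received DMSO compounds plus conditioned medium. After 23 hr of treatment, CellTiter-Fluor was added for 1 hr at 37C and fluorescence read.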
# [6] = qHTS assay to identify small molecule agonists of the sonic hedgehog signaling (Shh) pathway (AID 1259368; calls by dose curve;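 further: NIH/3T3-derived 3T3Gli1-Luc cells carrying a stable Gli1-driven firefly luciferase reporter; series mostly up to about 92 µM; nearly all actives have a fitted effect of over 15% in size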)
# Procedure, shortened: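 NIH/3T3-derived 3T3Gli1-Luc cells with stably integrated Gli1-driven firefly luciferase, 2,000 cells/well, compounds added after 4 hr. Incubated 24 hr at 37C, 5% CO2; luminescence read after 30 min with luciferase reagent at room temperature.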
# [7] = molecular target: Estrogen receptor beta (Homo sapiens) (UniProt Q92731); experiment: qHTS assay to identify small molecule antagonists of the estrogen receptor beta (ER-beta) signaling pathway (AID 1259378; active means well fitted inhibition curve with a large enough effect in the signal ratio in the repeat runs, not every such curve was filed as active; the % refers to the signal ratio; further: potency means the concentration at half of the fitted maximal effect)
# Procedure, shortened: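 ER-beta-UAS-bla HEK293T (GripTite) cells in 2% charcoal-stripped FBS medium were preincubated 6 hr at 37C, dosed with compound, then stimulated with 1 nM E2 (final) for 16 hr; beta-lactamase reporter read by B/G FRET fluorescence after 2 hr substrate loading.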
# [8] = qHTS assay to identify small molecule agonists of the androgen receptor (AR) signaling pathway in the presence of an antagonist - cell viability counter screen (AID 1259379); further: nearly all actives have a fitted effect of over 25% in size; further: potency means the concentration at half of the fitted maximal effect
# Procedure, shortened: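 MDA-kb2 cells (MMTV-luciferase, AR/GR), 3,000/well, 5 h attachment, then 3.0 µM nilutamide (final) and compounds at 15 concentrations. Viability by CellTiter-Fluor fluorescence after 16 h at 37 °C, 0% CO2, in the reporter wells.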
# [9] = qHTS assay to identify small molecule agonists of the estrogen receptor beta (ER-beta) signaling pathway - cell viability counter screen (AID 1259380); further: nearly all actives have a fitted effect of over 30% in size; further: potency means the concentration at half of the fitted maximal effect
# Procedure, shortened: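 ER-beta-UAS-bla HEK293T cells in medium with 2% charcoal-stripped FBS, pre-incubated 6 hr, then treated 16 hr at 37C. Cytotoxicity read in the same wells by CellTiter-Glo luminescence after 30 min at room temperature.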
# [10] = molecular target: Androgen receptor (Homo sapiens) (UniProt P10275); experiment: qHTS assay to identify small molecule agonists of the androgen receptor (AR) signaling pathway in the presence of an antagonist (AID 1259381; calls by dose curve; further: nearly all actives have a fitted effect of over 15% in size)
# Procedure, shortened: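 MDA-kb2 cells carrying MMTV-luciferase (AR/GR responsive), 3,000 cells/well, co-treated with 3.0 uM nilutamide final. Compounds at 15 concentrations, 16 hr at 37C without CO2. Luciferase luminescence read after 30 min with ONE-Glo.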
# [11] = qHTS assay to identify small molecule antagonists of the estrogen receptor beta (ER-beta) signaling pathway - cell viability counter screen (AID 1259382); further: nearly all actives have a fitted effect of over 55% in size; further: potency means the concentration at half of the fitted maximal effect
# Procedure, shortened: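 ER-beta-UAS-bla HEK293T cells in 2% charcoal-stripped FBS medium, treated with compound plus 1 nM 17-beta-estradiol for 16 h at 37C. Viability read by CellTiter-Glo luminescence after 30 min at room temperature in the same wells.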
# [12] = qHTS assay to identify small molecule agonists or antagonists of the thyroid stimulating hormone receptor (TSHR) signaling pathway - wild type cell line counter screen (AID 1259384; calls by dose curve)
# Procedure, shortened: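 Wild-type HEK293 cells were plated 18 h at 37 C/5% CO2, pin-dosed with compound plus Ro20-1724 medium, held 30 min at room temperature, then given cAMP-d2 and anti-cAMP-cryptate; fluorescence was read after 1 h. Fifteen concentrations, triplicate.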
# [13] = qHTS assay to identify small molecule antagonists of the sonic hedgehog signaling (Shh) pathway (AID 1259369; calls by dose curve; further: nearly all actives have a fitted effect of over 45% in size)
# Procedure, shortened: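 NIH/3T3-derived Gli1-Luc reporter cells plated 4 h, dosed with compound, then stimulated with conditioned medium for 24 h at 37 C. Firefly luciferase luminescence read after 30 min with detection reagent at room temperature.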
# [14] = molecular target: Thyrotropin receptor (Homo sapiens) (UniProt P16473); experiment: qHTS assay to identify small molecule antagonists of the thyroid stimulating hormone receptor (TSHR) signaling pathway (AID 1259385; calls by dose curve; further: nearly all actives have a fitted effect of over 20% in size)
# Procedure, shortened: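 TSHR-HEK293 cells were plated and held 18 h at 37C/5% CO2, then given compound plus Ro20-1724 and stimulated with TSH at 1.5 ng/mL final. After 30 min at room temperature, cAMP was detected with cAMP-d2/anti-cAMP-cryptate (1 h) by fluorescence.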
# [15] = qHTS assay to identify small molecule antagonists of the androgen receptor (AR) signaling pathway using the MDA cell line in the presence of 0.5 nM R1881 - cell viability counter screen (AID 1259242); further: nearly all actives have a fitted effect of over 45% in size
# Procedure, shortened: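 MDA-kb2 cells (MMTV-luciferase, AR/GR responsive) were treated with compounds plus 0.5 nM R1881 (final) for 16 hr at 37C, 0% CO2. Viability was then read in the same wells as live-cell protease fluorescence (CellTiter-Fluor, 30 min).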
# [16] = molecular target: Estrogen receptor beta (Homo sapiens) (UniProt Q92731); experiment: qHTS assay to identify small molecule agonists of the estrogen receptor beta (ER-beta) signaling pathway (AID 1259377; active means well fitted activation curve with a large enough effect in the signal ratio in the repeat runs, not every such curve was filed as active; the % refers to the signal ratio)
# Procedure, shortened: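 Measured by fluorescence intensity from a B/G FRET beta-lactamase substrate (2 h, room temperature) in ER-beta-UAS-bla HEK293T cells treated with DMSO-dissolved compounds for 16 hr at 37C and 5% CO2.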
# [17] = molecular target: Estrogen receptor (Homo sapiens) (UniProt P03372); experiment: qHTS assay to identify small molecule agonists of the estrogen receptor alpha (ER-alpha) signaling pathway in the presence of an antagonist (AID 1259383; calls by dose curve; further: top concentration of the series differs between compounds; nearly all actives have a fitted effect of over 15% in size)
# Procedure, shortened: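 VM7Luc4E2 cells express endogenous full-length ER-alpha with an ERE-luciferase reporter and were hormone-deprived for 5 days. Compounds at 15 concentrations were added with 10.0nM ICI-182,780 for 22hr at 37C. Luminescence was read with ONE-Glo.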
# [18] = qHTS assay to identify small molecule phospholipidosis (PLD) inducers (AID 1259344; active means well fitted curve in the direction sought with a large enough effect; an effect the other way counts as inactive or inconclusive)
# Procedure, shortened: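 HepG2 cells on collagen I, attached 4 h at 37 C, were co-treated with compound and LipidTOX Red dye for 24 h at 37 C, then fixed with paraformaldehyde plus Hoechst 33342 and imaged by high-content microscopy for phospholipid accumulation.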
# Thyrotropin receptor (Homo sapiens), sequence (P16473 whole entry, looked up): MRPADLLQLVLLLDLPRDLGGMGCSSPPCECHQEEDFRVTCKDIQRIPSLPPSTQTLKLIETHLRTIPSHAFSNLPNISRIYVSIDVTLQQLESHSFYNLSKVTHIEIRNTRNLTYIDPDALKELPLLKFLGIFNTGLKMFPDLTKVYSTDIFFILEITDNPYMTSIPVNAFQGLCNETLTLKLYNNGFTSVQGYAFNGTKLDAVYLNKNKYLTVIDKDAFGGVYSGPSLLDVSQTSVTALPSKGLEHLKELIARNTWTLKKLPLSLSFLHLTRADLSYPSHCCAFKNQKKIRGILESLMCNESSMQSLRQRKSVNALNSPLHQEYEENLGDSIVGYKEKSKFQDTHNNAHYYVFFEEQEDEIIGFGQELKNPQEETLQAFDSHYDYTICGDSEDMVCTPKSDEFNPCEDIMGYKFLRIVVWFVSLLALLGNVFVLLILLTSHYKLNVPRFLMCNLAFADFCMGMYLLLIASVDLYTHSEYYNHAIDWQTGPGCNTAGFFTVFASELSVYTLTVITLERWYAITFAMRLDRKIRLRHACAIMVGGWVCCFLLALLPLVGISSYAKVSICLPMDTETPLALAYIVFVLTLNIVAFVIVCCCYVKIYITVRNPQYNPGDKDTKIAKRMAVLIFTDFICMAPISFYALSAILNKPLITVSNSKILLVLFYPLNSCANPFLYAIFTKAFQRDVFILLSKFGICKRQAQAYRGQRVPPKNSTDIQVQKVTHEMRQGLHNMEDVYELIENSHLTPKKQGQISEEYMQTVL
# Estrogen receptor (Homo sapiens), sequence (P03372 whole entry, looked up): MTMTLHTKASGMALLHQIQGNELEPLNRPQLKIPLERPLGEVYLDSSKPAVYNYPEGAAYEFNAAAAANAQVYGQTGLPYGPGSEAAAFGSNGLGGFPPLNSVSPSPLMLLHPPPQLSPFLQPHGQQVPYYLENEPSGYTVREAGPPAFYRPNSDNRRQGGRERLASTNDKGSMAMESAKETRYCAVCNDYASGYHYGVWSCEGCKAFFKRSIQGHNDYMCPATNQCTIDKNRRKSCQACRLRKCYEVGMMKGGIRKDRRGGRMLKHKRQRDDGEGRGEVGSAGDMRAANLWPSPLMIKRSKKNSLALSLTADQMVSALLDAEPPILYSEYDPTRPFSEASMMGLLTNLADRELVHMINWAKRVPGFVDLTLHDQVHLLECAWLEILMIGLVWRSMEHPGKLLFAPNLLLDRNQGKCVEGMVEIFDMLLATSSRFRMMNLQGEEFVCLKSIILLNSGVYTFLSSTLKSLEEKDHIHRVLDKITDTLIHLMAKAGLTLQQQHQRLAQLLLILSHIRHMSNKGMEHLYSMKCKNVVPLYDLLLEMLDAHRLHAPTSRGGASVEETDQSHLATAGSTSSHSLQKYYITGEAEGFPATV
# Estrogen receptor beta (Homo sapiens), sequence (Q92731 whole entry, looked up): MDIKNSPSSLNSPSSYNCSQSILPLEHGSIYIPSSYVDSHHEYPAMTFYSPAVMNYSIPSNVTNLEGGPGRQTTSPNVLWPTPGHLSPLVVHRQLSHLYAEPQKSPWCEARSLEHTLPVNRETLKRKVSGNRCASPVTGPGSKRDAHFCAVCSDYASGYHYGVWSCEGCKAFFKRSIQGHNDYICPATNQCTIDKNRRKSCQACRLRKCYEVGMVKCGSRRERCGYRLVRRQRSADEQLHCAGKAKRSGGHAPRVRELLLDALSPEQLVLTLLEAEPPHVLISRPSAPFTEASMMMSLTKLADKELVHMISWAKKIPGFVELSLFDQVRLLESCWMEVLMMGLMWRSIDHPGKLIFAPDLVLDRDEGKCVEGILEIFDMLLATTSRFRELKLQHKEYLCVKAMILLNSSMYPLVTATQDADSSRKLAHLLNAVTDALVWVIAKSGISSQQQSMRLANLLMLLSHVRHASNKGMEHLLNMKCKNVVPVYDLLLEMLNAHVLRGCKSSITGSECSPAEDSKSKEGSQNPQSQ
# Androgen receptor (Homo sapiens), sequence (P10275 whole entry, looked up): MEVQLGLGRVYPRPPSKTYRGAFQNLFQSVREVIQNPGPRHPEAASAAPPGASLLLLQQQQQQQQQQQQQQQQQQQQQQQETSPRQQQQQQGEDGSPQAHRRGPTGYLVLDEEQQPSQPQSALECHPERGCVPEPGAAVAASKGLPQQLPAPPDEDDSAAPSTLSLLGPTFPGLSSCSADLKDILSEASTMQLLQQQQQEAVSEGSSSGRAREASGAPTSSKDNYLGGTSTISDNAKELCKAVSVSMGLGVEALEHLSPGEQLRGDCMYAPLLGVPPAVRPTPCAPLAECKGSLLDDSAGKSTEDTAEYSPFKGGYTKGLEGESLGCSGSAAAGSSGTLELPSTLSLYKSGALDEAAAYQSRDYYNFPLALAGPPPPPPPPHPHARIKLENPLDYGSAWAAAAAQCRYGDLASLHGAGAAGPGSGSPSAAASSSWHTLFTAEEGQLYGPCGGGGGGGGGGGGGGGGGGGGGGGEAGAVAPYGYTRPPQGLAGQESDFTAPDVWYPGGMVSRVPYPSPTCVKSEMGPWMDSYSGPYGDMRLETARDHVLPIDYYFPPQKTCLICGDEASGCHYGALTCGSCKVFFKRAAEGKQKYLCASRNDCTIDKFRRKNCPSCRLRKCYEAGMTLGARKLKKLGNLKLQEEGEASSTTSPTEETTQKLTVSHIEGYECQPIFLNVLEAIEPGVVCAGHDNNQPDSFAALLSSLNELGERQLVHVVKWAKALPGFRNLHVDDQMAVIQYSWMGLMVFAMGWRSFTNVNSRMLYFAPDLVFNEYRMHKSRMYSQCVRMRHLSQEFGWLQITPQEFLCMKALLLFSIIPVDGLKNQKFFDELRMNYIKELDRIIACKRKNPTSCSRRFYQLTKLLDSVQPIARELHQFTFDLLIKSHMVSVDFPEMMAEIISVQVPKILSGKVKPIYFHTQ
Structure (SMILES),Potency [1],Potency [2],outcome [3],Potency [4],Potency [5],outcome [6],Potency [7],Potency [8],Potency [9],Potency [10],Potency [11],Potency [12],Potency [13],Potency [14],outcome [15],outcome [16],Potency [17],PLD induction [18],outcome [18]
N#CC(CCc1ccc(Cl)cc1)(Cn1cncn1)c1ccccc1 (configuration not stated),27.3 µM (active),inactive,inactive,48.6 µM (active),27.3 µM (active),inactive,30.6 µM (active),48.6 µM (active),68.6 µM (active),inactive,48.6 µM (active),inactive,–,–,–,–,–,–,–
CC(C)[N+](=O)[O-],–,inactive,inactive,inactive,inactive,inactive,–,inactive,inactive,–,–,inactive,inactive,inactive,–,–,–,–,–
O=C(CCN1CC1)OCC(CO)(COC(=O)CCN1CC1)COC(=O)CCN1CC1,–,inactive,inactive,inactive,inactive,inactive,–,inactive,inactive,–,inactive,inactive,inactive,–,inactive,–,–,–,–
CCCCOC(=O)[C@@H](C)Oc1ccc(Oc2ccc(C#N)cc2F)cc1,inactive,inactive,inactive,inactive,inactive,inactive,inactive,inactive,–,–,inactive,inactive,–,–,inactive,inactive,inactive,–,–
CCc1cc2c(s1)-n1c(C)nnc1CN=C2c1ccccc1Cl,18.8 µM (active),inactive,inactive,–,inactive,inactive,–,inactive,inactive,–,–,–,–,–,inactive,inactive,–,-2.33% [at 1.53 µM],–
O=[N+]([O-])c1ccc(CBr)cc1,inactive,inactive,inactive,inactive,inactive,inactive,–,inactive,inactive,–,inactive,inactive,inactive,inactive,inactive,–,inactive,–,–
O=C1OC(c2ccc(O)c(S(=O)(=O)O)c2)(c2ccc(O)c(S(=O)(=O)O)c2)c2c(Br)c(Br)c(Br)c(Br)c21,inactive,inactive,inactive,inactive,inactive,inactive,inactive,inactive,inactive,–,inactive,inactive,inactive,inactive,–,inactive,–,–,inactive
COc1ccc(C(=O)N2CCCC2=O)cc1,–,inactive,inactive,inactive,inactive,inactive,–,inactive,–,–,–,inactive,inactive,inactive,inactive,–,–,–,inactive
ClCCCN1CCN(c2cccc(Cl)c2)CC1,inactive,inactive,inactive,inactive,inactive,inactive,–,inactive,inactive,–,inactive,inactive,inactive,inactive,–,–,inactive,–,–
ClCCOCOCCCl,–,inactive,inactive,inactive,inactive,inactive,inactive,inactive,inactive,–,–,inactive,inactive,inactive,inactive,inactive,–,–,–
